This is an account of results in the supplement of paper PMC13380429.

Unmarked numbers belong to inactive results.

In this test the test system is Vero E6 infected with SARS-CoV-2. Briefly: inhibition of SARS-CoV-2 cytopathic effect; higher = more antiviral protection, active = above 15. The following applies: 48 h.

As to `Cc1ccc(NC(=O)C2(c3ccc4c(c3)OC(F)(F)O4)CC2)nc1-c1cccc(C(=O)O)c1` [lumacaftor], the “inhibition of SARS-CoV-2 cytopathic effect” value (“inhibition” for short) is 2.48% (1 nM); 0.38% (8.33 nM); -1.4% (100 nM); -0.17% (833.33 nM); 1.24% (10000 nM).
The like results for `CN(C)CCCC1(c2ccc(F)cc2)OCc2cc(C#N)ccc21` (stereo not given) [citalopram] were, in that order, -0.29%, 2.58%, 1.49%, -0.995% and -4.99%.
On to `Cc1nc2c([nH]1)-c1ccccc1N(C(=O)c1ccc(NC(=O)c3ccccc3-c3ccccc3)cc1)CC2` [conivaptan], for which the “inhibition” value reads like this: (1 nM) 3.24%; (8.33 nM) -1.76%; (100 nM) 0.14%; (833.33 nM) -0.62%; (10000 nM) -6.5%.
For `O=C(Nc1ccc(F)cc1)N1CCc2ccccc2[C@@H]1c1ccc(C(F)(F)F)cc1`, in that order: 0.09%, -1.41%, -0.59%, -1.97% and -1.53%.
For `CCNC(=O)NS(=O)(=O)c1sc(CC(C)C)cc1-c1ccc(Cn2c(-c3ccccc3)nc(OC)c2C=O)cc1`, in that order: -1.39%, -0.39%, 2.26%, 1.08% and 0.67%.
For `c1cc(-c2cnn3cc(-c4ccc(OCCN5CCCCC5)cc4)cnc23)ccn1` [dorsomorphin], in that order: -2.38%, -0.08%, 2.59%, -0.64% and -2.57%.
Consider `Cc1nnsc1C(=O)Nc1ccc(-n2nc(C(F)(F)F)cc2C(F)(F)F)cc1`, for which the “inhibition” value (1 nM) is -4.22%; the “inhibition” value (8.33 nM) is 2.91%; the “inhibition” value (100 nM) was 0.56%; the “inhibition” value (833.33 nM) was -0.23%; the “inhibition” value (10000 nM) was -10.5%.
On to `COc1cc(N)c(Cl)cc1C(=O)OCCN1CCCCC1`, for which the “inhibition” value is, setting by setting: (1 nM) 2.34%; (8.33 nM) 2.09%; (100 nM) 1.8%; (833.33 nM) 1.01%; (10000 nM) 2.59%.
The like results for `CCCCc1oc2ccc(NS(C)(=O)=O)cc2c1C(=O)c1ccc(OCCCN(CCCC)CCCC)cc1` [dronedarone] were, in that order, 3.27%, 1.28%, -0.45%, 4.57% and 29.3% (active).
For `CC(C)Oc1cccc(CC(=O)N2CCC[C@](CC[N+]34CCC(c5ccccc5)(CC3)CC4)(c3ccc(Cl)c(Cl)c3)C2)c1`, in that order: 1.67%, 0.54%, 0.54%, 4.46% and 1.59%.
For `C[C@@H]1C[C@H]2[C@@H]3CCC4=CC(=O)C=C[C@]4(C)[C@@]3(Cl)[C@@H](O)C[C@]2(C)[C@@]1(OC(=O)c1ccco1)C(=O)CCl`, in that order: -0.2%, -2.64%, -2.34%, -2.86% and 3.12%.
Regarding `COc1cc(N2CCOCC2)ccc1Nc1ncc(Cl)c(Nc2ccccc2NS(C)(=O)=O)n1`, the “inhibition” value was 0.93% (1 nM); 2.59% (8.33 nM); 2.32% (100 nM); -2.21% (833.33 nM); -13.2% (10000 nM).
With `C1CCC(C(CC2CCCCN2)C2CCCCC2)CC1` (stereo not given) [perhexiline], the “inhibition” value was 0.59% (1 nM); 4.47% (8.33 nM); 2.39% (100 nM); 0.87% (833.33 nM); 48.5% (active) (10000 nM).
In the case of `CN1CCN(Cc2ccc(Nc3ncc(Cl)c(Nc4ccccc4S(=O)(=O)N(C)C)n3)cc2)CC1`, the “inhibition” value (1 nM) is 1.64%; the “inhibition” value (8.33 nM) was 0.81%; the “inhibition” value (100 nM) was 2.68%; the “inhibition” value (833.33 nM) is -8.19%; the “inhibition” value (10000 nM) was -10.2%.
The like results for `CN1C2C=C(c3sccc3Br)CC1CC2` (stereo not given) were, in that order, 24.2% (active), -2.54%, -0.99%, -2.31% and 3.11%.
With `Cc1ccc2c(c1CCC(=O)O)CC[C@@H](NS(=O)(=O)c1ccc(Cl)cc1)C2` [terutroban], the “inhibition” value reads like this: (1 nM) -4.39%; (8.33 nM) -2.46%; (100 nM) -5.1%; (833.33 nM) -1.42%; (10000 nM) 0.09%.
`CC(C)(C)CC(C)(C)c1ccc(O)c(Cc2ccc(Cl)cc2Cl)c1` [clofoctol]: the “inhibition” value by setting is: (1 nM) 3.11%; (8.33 nM) 0.06%; (100 nM) 2.41%; (833.33 nM) 3.05%; (10000 nM) -0.97%.
With `NC(=O)c1noc([C@H](CCCC2CCCCC2)CC(=O)NO)n1`, the “inhibition” value reads like this: (1 nM) 1.44%; (8.33 nM) -2.89%; (100 nM) 0.07%; (833.33 nM) -1.38%; (10000 nM) -7.78%.
For `Cc1nc(-c2cccnc2)sc1C(=O)Nc1ccccc1-c1cn2c(CN3CCOCC3)csc2n1`, in that order: -1.3%, 1.11%, 1.74%, 0.18% and -2.05%.
The like results for `O=C(O)Cc1cccnc1C(=O)O` [homoquinolinic-acid] were, in that order, 3.71%, -1.17%, -11.5%, 1.81% and 1.14%.
For `C#C[C@]1(O)CC[C@H]2[C@@H]3CCc4cc(OC)ccc4[C@H]3CC[C@@]21C` [mestranol], in that order: 0.06%, 0.82%, 0.83%, 0.76% and -0.67%.
Consider `O=C(O)/C=C/c1ccc(O)cc1` [naringeninic-acid], for which the “inhibition” value (1 nM) is 1.32%; the “inhibition” value (8.33 nM) was -1.82%; the “inhibition” value (100 nM) is -12%; the “inhibition” value (833.33 nM) is -0.34%; the “inhibition” value (10000 nM) is -0.09%.
As for `C#C[C@]1(O)CC[C@H]2[C@@H]3CCC4=CC(=O)CC[C@@H]4[C@H]3CC[C@@]21C` [Norethindrone (Norethisterone)], the “inhibition” value by setting is: (1 nM) -1.49%; (8.33 nM) -0.9%; (100 nM) -1.69%; (833.33 nM) 1.37%; (10000 nM) 2.33%.
